Compound activity (PubChem BioAssay)
Rows were chosen to be rich in hits. Some 7.5% of all compounds tested hit in one or more screens of this group.
Rab9 prom act: activators of Rab9 promoter | Huh7 Rab9 promoter-luciferase reporter, luminescence, 24 h | Potency, µM (titrated, usually from 9.22 µM), for inactives: top-dose activation, negative = inhibition, most hits filed as activators | hit rate 2.8% among 320,000 | AID 485297; note: % of control where 0% means no effect; nearly all actives have a fitted effect of over 60% in size
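Huh7 reporter line, Rab9 promoter upstream of luciferase. Compound exposure 24 h at 37 °C in reduced-serum medium with 10% FBS. Read-out: luminescence.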
SMN2 splice enh: increases expression of the SMN2 splice variant. Potency, µM (series often up to 46.1 µM), without a hit: top-dose activity change, positive = activation, actives largely listed as activators. HEK293 SMN2-luciferase splicing reporter, luminescence, 30-36 h. hit rate 2.8% among 210,000; note: % of control where 0% means no effect; nearly all actives have a fitted effect of over 55% in size
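HEK293 cells carry an SMN2 […]–luciferase reporter in which exon 7 inclusion puts luciferase in frame. Cells were plated 10-12 h before compound addition, then incubated 30-36 h at 37C. ONE-Glo luminescence was read; sodium butyrate at 4.5 mM final served as control.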
ELG1 genotox: genotoxicity induction in ELG1-luciferase HEK293T cells; HEK293T ELG1-luciferase reporter, luminescence, 16 h; Potency, µM (titrated, usually from 46 µM), without a hit: at the top dose activity change, positive = activation, actives largely listed as activators; hit rate 1.3% among 330,000; AID 504466; note: % of control where 0% means no effect; nearly all actives have a fitted effect of over 60% in size
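Cells (2,000/well) expressing the ELG1-luciferase fusion are dosed by pin tool and kept 16 hr at 37 °C, 5% CO2. Signal comes from ONE-Glo luciferase reagent after 30 min at room temperature.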
KinaseGlo FLuc: counter-screen: inhibitors of Kinase-Glo firefly luciferase | Q27757 | Kinase-Glo luciferase, ATP luminescence, 8 min | Potency, µM (highest dose often 38.3 µM), for the others: top-dose activity change, negative = inhibition, most hits filed as inhibitors | hit rate 0.28% among 200,000 | AID 1379; note: % is set by controls: 0 for no effect and ±100 for the full control effect; nearly all actives have a fitted effect of over 60% in size
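Inhibition of Kinase-Glo luciferase light generation was assessed at 10 uM ATP in pH 7.2 imidazole buffer, with luminescence measured after eight minutes at ambient temperature.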
NPC1 promoter act: NPC1 promoter activation; Potency, µM (titrated, usually from 9.22 µM), without a hit: at the top dose activation, most hits filed as activators; AID 485313; Huh7 NPC1 promoter luciferase reporter, 24 h; hit rate 2.4% among 320,000; note: % of control where 0% means no effect; nearly all actives have a fitted effect of over 60% in size
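Huh7 cells stably carrying NPC1 promoter–luciferase, plated in Opti-MEM with 10% FBS for 2 h, were exposed to compound in DMSO for 24 h at 37 °C; luciferase reagent was added for 10 min and luminescence read.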
FLuc modulator: firefly luciferase modulation, counter-screen for miR-21 project; P08659; purified FLuc, Km substrates, luminescence inhibition; Potency, µM (doses to about 57.5 µM), inactives show at the top dose activity change, negative = inhibition, usual class: inhibitors; hit rate 6.9% among 360,000; AID 588342;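 note: plate controls were vehicle for no effect and reference inhibitor for full effect; nearly all actives have a fitted effect of over 55% in size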
Target sequence (P08659 whole entry, looked up): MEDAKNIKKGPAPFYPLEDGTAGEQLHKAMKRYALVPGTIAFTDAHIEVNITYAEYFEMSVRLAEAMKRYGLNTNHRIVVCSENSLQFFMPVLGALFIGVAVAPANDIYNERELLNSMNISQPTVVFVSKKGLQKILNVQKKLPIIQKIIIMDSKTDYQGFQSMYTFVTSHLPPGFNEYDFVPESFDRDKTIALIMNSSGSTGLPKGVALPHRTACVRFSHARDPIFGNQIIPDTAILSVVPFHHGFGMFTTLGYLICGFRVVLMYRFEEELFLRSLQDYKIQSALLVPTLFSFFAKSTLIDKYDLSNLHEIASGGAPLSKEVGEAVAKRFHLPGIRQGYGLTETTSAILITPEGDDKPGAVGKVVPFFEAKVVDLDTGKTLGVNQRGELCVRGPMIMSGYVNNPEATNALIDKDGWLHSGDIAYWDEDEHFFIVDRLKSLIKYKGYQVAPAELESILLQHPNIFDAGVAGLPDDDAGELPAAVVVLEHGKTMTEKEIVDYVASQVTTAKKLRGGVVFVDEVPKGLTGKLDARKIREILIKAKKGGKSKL
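Purified P. pyralis luciferase, 10 nM final, with Km-level 10 uM D-luciferin and 10 uM ATP in 50 mM Tris acetate pH 7.5, 10 mM Mg acetate, 0.01% Tween-20, 0.05% BSA; 6-point qHTS titration about 60 µM downward; luminescence read.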
The depositor's hits bear a star; ? = inconclusive; nt = no result given; [ ] = dose if it differs, or a comment. Calls come from the whole dose curve; as a rule, active = well fitted curve in the direction sought with a large enough effect; inconclusive = small, poorly fitted or top-dose-only effect, or another doubt; inactive = no such curve, though single readings can be large; an effect the other way counts as inactive or inconclusive. Potency is the fitted concentration of half-maximal effect.

SMILES	Rab9 prom act	SMN2 splice enh	ELG1 genotox	KinaseGlo FLuc	NPC1 promoter act	FLuc modulator
CCOc1ccc(CC(=O)Nc2ccc(-c3ccc4nnc(C)n4n3)cc2)cc1	-1%	-5%	21µM*	-3%	-9%	-7%
COc1cccc(NC(=O)CSc2nnc(-c3ccc(C)cc3)o2)c1	?	16µM*	10µM*	1%	17%	-2%
Cc1ccc(-c2cc(C(=O)NCCCN3CCCC3)c3ccccc3n2)cc1C	-9%	nt	?	nt	0%	?
O=c1oc2ccc3ccccc3c2cc1-c1nnc(Nc2ccc(Cl)cc2Cl)s1	nt	-3%	nt	nt	nt	2%
CC(=O)[C@@H](C)CCO[C@@]1(C)OCC[C@@H]1C	nt	-8%[9.22 µM]	nt	-1%[7.66 µM]	nt	nt
O=C(N/N=C/c1ccc[nH]1)c1ccc(Cl)cc1	-3%	8%	19%	-4%	-24%	11µM*
O=C(NCCN1CCCCC1)c1ccc(-n2c(=O)c(=O)[nH]c3ccccc32)cc1	nt	nt	nt	1%	nt	nt
CSc1ccc(C(=O)/C=C/c2ccc(N)cc2)cc1	3.2µM*	14µM*	13µM*	-25%	?	0.76µM*
CC1CN(C(=O)c2cc([N+](=O)[O-])cc([N+](=O)[O-])c2)CC(C)O1 (stereo not given)	3.2µM*	nt	?	-5%	?	15µM*
Cc1ccc(-c2csc(N/N=C/C=C/c3ccccc3)n2)cc1	0%	1%	0%	-5%	-3%	-13%
CCOC(=O)Cc1ccc(NC(=O)c2ccccc2Br)cc1	12%	24%	10%	-3%	14%	19µM*
O=C(CCCC(=O)OCC(=O)c1cccs1)Nc1ccc(Oc2ccccc2)cc1	-2%	5%	-3%	-3%	1%	21µM*
CC=C1C2C=C(C)CC1(N)c1ccc(=O)[nH]c1C2 (stereo not given)	nt	-14%	nt	nt	nt	nt
CC(=O)c1cccc(OCC(=O)Nc2cccc(C(=O)Nc3c(C)n(C)n(-c4ccccc4)c3=O)c2)c1	16%	nt	-4%	nt	-1%	nt
Nc1cc(N)nc(SCCOc2ccccc2F)n1	?	13µM*	?	-1%	28%	?
Cc1ccc(C2=C(Cl)C(=O)C(c3ccc(C)cc3)=C(Cl)C2=O)cc1	nt	-2%[9.22 µM]	nt	2%[7.66 µM]	nt	nt
Cc1ccc(-c2nc(-c3cc4cccc(OCc5cccc(C)c5)c4oc3=O)no2)cc1	nt	6%	nt	nt	nt	0%
COc1ccc(C)cc1NC(=O)C(=O)NCC1(c2ccccc2)CCCC1	nt	20%	nt	nt	nt	-2%
O=C1NC(=O)c2cc(Nc3ccccc3)c(Nc3ccccc3)cc21	-29%[46.1 µM]	-62%	nt	-2%	-17%[46.1 µM]	nt
Cn1ccnc1SCC(=O)c1cc2ccccc2o1	?	3%	?	8%	?	9.5µM*
O=C(NCc1ccc2c(c1)OCO2)O[C@@H]1C(=O)c2cc(Br)ccc2O[C@H]1c1ccc2c(c1)OCO2	nt	11%	nt	-2%	nt	nt
Cc1ccc2oc(Nc3nc(-c4ccccc4)cc(=O)[nH]3)nc2c1	?	-15%	21µM*	-3%	20%	?
C=C(C)CNC(=S)Nc1nc2c(cc1C(=O)OCC)CCCC2	?	4.5µM*	?	-1%	?	13µM*
CCOc1ccc(/C=C(\C#N)C(=O)Nc2ccccn2)cc1	4%	nt	0%	nt	2%	3.4µM*
CC1CCN(C2=NC(=O)/C(=C/c3ccccc3F)S2)CC1	15%	nt	9.2µM*	nt	?	3.4µM*
CCOc1ccc(OCCSc2nnnn2-c2ccccc2)cc1	6%	nt	6%	1%	9%	?
O=C(NC1=NCCS1)C1CCN(S(=O)(=O)c2ccccc2C(F)(F)F)CC1	-1%	nt	0%	nt	-3%	0%
COc1cc(C=C2C(=O)c3ccccc3C2=O)ccc1O	-7%	nt	2%	nt	1%	3µM*
